CHRM1 agonist – human M1 muscarinic receptor agonism | P11229 | actives 0.33% (n = 360,000) | CHO-K1 hM1, Fluo-8 calcium fluorescence, agonist mode; 0% DMSO, 100% acetylcholine EC100 | activation, % at 3 µM | AID 588814;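 active = activation above the run's mean compound activation plus 3 SD, cut at about 16% in these data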;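 note: peak over basal fluorescence ratio within a 140 s kinetic read after compound addition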
Target sequence (P11229 whole entry, looked up): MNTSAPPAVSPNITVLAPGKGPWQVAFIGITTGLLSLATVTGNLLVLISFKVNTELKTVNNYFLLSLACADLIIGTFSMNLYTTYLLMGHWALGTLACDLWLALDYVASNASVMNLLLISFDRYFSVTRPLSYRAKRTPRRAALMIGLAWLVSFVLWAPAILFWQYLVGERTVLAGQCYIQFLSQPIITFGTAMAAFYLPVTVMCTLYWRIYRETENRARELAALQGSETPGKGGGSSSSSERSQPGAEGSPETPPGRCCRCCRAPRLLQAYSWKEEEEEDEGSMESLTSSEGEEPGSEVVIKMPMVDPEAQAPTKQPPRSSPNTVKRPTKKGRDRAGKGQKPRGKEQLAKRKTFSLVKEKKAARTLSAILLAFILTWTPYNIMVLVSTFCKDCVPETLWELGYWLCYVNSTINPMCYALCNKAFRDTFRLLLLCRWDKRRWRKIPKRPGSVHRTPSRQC
CHRM1 antagonist – antagonists of human M1 muscarinic receptor; AID 588852; inhibition, % at 3 µM; CHO-K1 hM1, Fluo-8 calcium fluorescence, ACh EC80 antagonist; actives 1.3% (n = 360,000); P11229;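 active = percent inhibition above its own plate's cutoff, namely the mean of that plate's compound wells plus 3 SD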;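 note: peak over basal fluorescence ratio during 140 s after agonist addition; 0% = ACh EC80 plus DMSO and 100% = DMSO alone without agonist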
CHO-K1 Ca ag – M1 agonist counterscreen hit in parental CHO-K1 cells. Fluo-8 calcium fluorescence; scaled to maximal ATP response, vehicle zero. activation, % at 3 µM. actives 0.48% (n = 360,000). AID 602248; in the data active = activation above about 15%;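 note: untransfected CHO-K1 host cells lacking M1 receptor as counterscreen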
CHRM1 PAM – potentiates human M1 receptor response to acetylcholine; P11229; actives 0.088% (n = 360,000); activation, % at 3 µM; AID 588819; CHO-K1 hM1, Fluo-8 calcium fluorescence, ACh EC20; 0% = ACh EC20, 100% = maximal ACh; in the data active = activation above about 19%, passing the limit was not always enough
CHO-K1 Ca antag – counter-screen for M1 antagonists: effect in parental CHO-K1 cells | ATP-induced calcium, Fluo-8 fluorescence | inhibition, % at 3 µM | actives 0.6% (n = 360,000) | AID 602250;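 active = inhibition above a per-plate cutoff, the plate's mean sample inhibition plus 3 SD, cut at about 24% in these data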;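 note: 0% = DMSO plus EC80 ATP and 100% = DMSO alone without ATP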
M1 PAM parental – M1 PAM counterscreen hit in parental CHO-K1 cells | ATP EC20, Fluo-8 calcium fluorescence; 0% at ATP EC20, 100% at ATP max | activation, % at 3 µM | actives 0.02% (n = 360,000) | AID 602247;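 active = activation above the run cutoff, the mean activation of all test compounds plus 3 SD, cut at about 40% in these data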;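 note: peak over basal fluorescence ratio in a 140 s read after ATP addition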
* marks the source's active call; other numbers are inactive results. This is a sample that favours compounds with a hit; in the whole collection about 2.4% have one here.

Screening Cc1ccccc1C1=NC(C(F)(F)F)(C(F)(F)F)c2c(n(C)c(=O)n(C)c2=O)N1 returned CHRM1 agonist -4, CHRM1 antagonist 0, CHO-K1 Ca ag 1, CHRM1 PAM -1, CHO-K1 Ca antag 8 and M1 PAM parental -2.
Screening CCN(c1ccccc1)S(=O)(=O)c1cccc(C(=O)NCCOc2ccccc2OC)c1 returned CHRM1 agonist -3, CHRM1 antagonist 4, CHO-K1 Ca ag 2, CHRM1 PAM -3, CHO-K1 Ca antag 7 and M1 PAM parental -6.
Screening CCN1CCN(CCc2nc3cc(NC(=O)COc4ccc(Cl)cc4)ccc3n2C)CC1 returned CHRM1 agonist -7, CHRM1 antagonist -10, CHO-K1 Ca ag 2, CHRM1 PAM 5, CHO-K1 Ca antag -15 and M1 PAM parental 16.
CN(CCNC(=O)c1c[nH]c2c1ccc1ccccc12)CCNC(=O)c1c[nH]c2c1ccc1ccccc12 was read as CHRM1 agonist -2, CHRM1 antagonist -5, CHO-K1 Ca ag 2, CHRM1 PAM 5, CHO-K1 Ca antag -9 and M1 PAM parental 16.
O=C(c1cccs1)c1ccccc1Cc1cccs1 was read as CHRM1 agonist -8, CHRM1 antagonist -6, CHO-K1 Ca ag -1, CHRM1 PAM 1, CHO-K1 Ca antag -18 and M1 PAM parental 12.
COC(=O)c1ccc(C)c(NC(=O)CCCN2C(=O)CN(C)C2=O)c1 was read as CHRM1 agonist -2, CHRM1 antagonist -15, CHO-K1 Ca ag 1, CHRM1 PAM 6, CHO-K1 Ca antag -17 and M1 PAM parental 16.
`C/C(=N/OC(=O)c1c(-c2c(Cl)cccc2Cl)noc1C)c1cnccn1` gave CHRM1 agonist -8, CHRM1 antagonist 77*, CHO-K1 Ca ag 3, CHRM1 PAM -28, CHO-K1 Ca antag -12 and M1 PAM parental -7.
CCOCCCNC(=O)c1ccc(/C=C2\Oc3ccccc3N(C)C2=O)cc1 was read as CHRM1 agonist -3, CHRM1 antagonist -21, CHO-K1 Ca ag 1, CHRM1 PAM 7, CHO-K1 Ca antag -23 and M1 PAM parental 19.
Screening Cn1c(=O)c(NC2CCCCC2)c2c3c(cccc31)C(=O)c1ccccc1-2 returned CHRM1 agonist 13, CHRM1 antagonist 16, CHO-K1 Ca ag 16*, CHRM1 PAM -14, CHO-K1 Ca antag 11 and M1 PAM parental 3.
For O=C(NC1CC2CCC(C1)N2C(=O)NCc1ccccc1)C1CC1 (stereo unspecified) the results were CHRM1 agonist -6, CHRM1 antagonist 37*, CHO-K1 Ca ag 0, CHRM1 PAM -17, CHO-K1 Ca antag 13 and M1 PAM parental -7.
COc1cc(NC(=S)N2CCN(C(c3ccccc3)c3ccccc3)CC2)cc(OC)c1 was read as CHRM1 agonist -8, CHRM1 antagonist 30*, CHO-K1 Ca ag 0, CHRM1 PAM -23, CHO-K1 Ca antag -3 and M1 PAM parental 3.
`CCN(CC)CCNC(=O)c1ccc(NC(=O)c2ccc(COc3ccccc3)cc2)cc1` gave CHRM1 agonist -6, CHRM1 antagonist 53*, CHO-K1 Ca ag 2, CHRM1 PAM -24, CHO-K1 Ca antag -8 and M1 PAM parental 17.
For c1cc2c(cc1CN1CCN(C3CCCCCC3)CC1)OCO2 the results were CHRM1 agonist -10, CHRM1 antagonist 64*, CHO-K1 Ca ag 0, CHRM1 PAM -25, CHO-K1 Ca antag -15 and M1 PAM parental 3.
Screening CCOC(=O)C1=C(O)CSC1=Nc1ccc(Cl)cc1 returned CHRM1 agonist -2, CHRM1 antagonist 2, CHO-K1 Ca ag -1, CHRM1 PAM 9, CHO-K1 Ca antag 27* and M1 PAM parental -6.
Screening OC[C@@H]1CN(Cc2ccc(-c3ccccc3)cc2)C[C@H](n2cnc3c(NCc4ccncc4)ncnc32)O1 returned CHRM1 agonist 6, CHRM1 antagonist 25, CHO-K1 Ca ag 17*, CHRM1 PAM -9, CHO-K1 Ca antag 8 and M1 PAM parental -4.
Screening COCCNC(=O)C1(C)CCN(C(=O)c2ccc(C(F)(F)F)nc2C)C1 (stereo unspecified) returned CHRM1 agonist -2, CHRM1 antagonist -12, CHO-K1 Ca ag 0, CHRM1 PAM 7, CHO-K1 Ca antag -16 and M1 PAM parental 20.
For CC(C)(C)c1cc(CNC(=O)C2CCC(=O)N(Cc3ccccc3F)C2)[nH]n1 (stereo unspecified) the results were CHRM1 agonist 0, CHRM1 antagonist -15, CHO-K1 Ca ag 0, CHRM1 PAM 6, CHO-K1 Ca antag -10 and M1 PAM parental 22.
